Bioassay records deposited in PubChem BioAssay by National Center for Advancing Translational Sciences (NCATS).
In the library only some 7% were active in any assay of this set; here they are far more common.
HP1b chromo inh: inhibitors of HP1-beta chromodomain binding to methylated histone tails; P83916; AlphaScreen HP1-beta / biotin-H3K9me3 peptide binding; Potency, µM (titrated, usually from 114 µM), hits mostly inhibitors; 390,000 tested, 0.56% active; AID 540317; note: nearly all actives have a fitted effect of over 70% in size
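Compound inhibition of the preformed complex between 50 nM HP1-beta and 50 nM biotinylated H3K9me3 peptide was read by AlphaScreen. Buffer was PBS pH 7.4 with 0.01% Tween-20. Incubations ran 30 min at room temperature, with 10 ug/mL donor/acceptor beads.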
JMJD2A Tudor inh: inhibitors of human JMJD2A Tudor domain; AlphaScreen JMJD2A-Tudor / H3K4me3 peptide binding; Potency, µM (highest dose often 114 µM), usual class: inhibitors; 390,000 tested, 4.4% active; AID 504339; note: nearly all actives have a fitted effect of over 50% in size
KAT2A inh: inhibitors of human GCN5L2 histone acetyltransferase. Q92830. GCN5L2 HAT assay, ThioGlo1 CoA-SH fluorescence. Potency, µM (top dose mostly 58.9 µM), hits mostly inhibitors. 390,000 tested, 0.21% active. AID 504327
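Free CoA generated was detected with ThioGlo1 (50uM) fluorescence at Ex340nm/Em540nm, read immediately and after 20 min at room temperature. Enzyme, 20 nM in HEPES pH 7.5 buffer, saw compounds 15 min before adding 75uM H3(1-25) peptide and 70uM acetyl-CoA.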
PI5P4Ka inh: inhibitors of human PI5P4K alpha; P48426; PI5P4Kalpha enzyme, ADP-Glo luminescence, 60 min; active compounds read low; max response, %; 330,000 tested, 1.2% active; active = max response of -50% or lower; inconclusive = between -30% and -50%; inactive = -30% or higher; note: value at the top dose of about 77 µM
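Controls without substrate or without enzyme flank wells where PI5P4Kalpha converts substrate using 5 microM ATP (final). Incubation lasts 60 minutes at room temperature; ADP formed is read by ADP-Glo luminescence.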
PLK1 PBD block: PLK1 (human) polo-box domain binding inhibition | P53350 | Plk1 PBD binding of FITC phosphopeptide, fluorescence polarization | Potency, µM, usual class: inhibitors | 360,000 tested, 2.8% active | AID 720504; note: series mostly up to about 57 µM; nearly all actives have a fitted effect of over 65% in size
Target sequence (P53350 whole entry, looked up, the tested form may be a part): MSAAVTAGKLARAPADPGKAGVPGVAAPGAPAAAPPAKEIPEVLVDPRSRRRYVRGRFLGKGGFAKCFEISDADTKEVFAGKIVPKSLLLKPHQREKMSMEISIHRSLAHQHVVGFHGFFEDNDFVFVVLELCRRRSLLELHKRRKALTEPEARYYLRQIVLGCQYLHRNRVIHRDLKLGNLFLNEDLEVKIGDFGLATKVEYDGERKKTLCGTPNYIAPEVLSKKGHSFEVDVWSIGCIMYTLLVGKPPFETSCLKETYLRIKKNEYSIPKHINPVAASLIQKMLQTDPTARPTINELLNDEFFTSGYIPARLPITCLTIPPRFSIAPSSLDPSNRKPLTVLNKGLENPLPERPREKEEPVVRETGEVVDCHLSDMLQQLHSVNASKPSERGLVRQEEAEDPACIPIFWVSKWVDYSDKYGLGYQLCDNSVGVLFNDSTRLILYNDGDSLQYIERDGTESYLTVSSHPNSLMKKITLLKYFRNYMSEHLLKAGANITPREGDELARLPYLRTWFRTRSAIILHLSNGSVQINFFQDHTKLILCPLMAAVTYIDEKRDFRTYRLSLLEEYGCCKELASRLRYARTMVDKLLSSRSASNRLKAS
BAZ2B block: blocks human BAZ2B | AlphaScreen BAZ2B-H3K14Ac peptide displacement | Potency, µM (doses to about 114 µM), most hits filed as inhibitors | 360,000 tested, 4.4% active; note: nearly all actives have a fitted effect of over 60% in size
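BAZ2B (50 nM) with biotin-H3(5-23)K14Ac peptide (50 nM) in PBS pH 7.4, 0.01% Tween-20, preformed 30 min, then compound 30 min at room temperature; top concentration 110uM. AlphaScreen streptavidin donor/nickel chelate acceptor beads (10 ug/mL final), 20 min dark, signal read.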
A number is an active result; [ ] = remark or other dose. Unless noted, calls come from the whole dose curve; as a rule, active = well fitted curve in the direction sought with a large enough effect; inconclusive = small, poorly fitted or top-dose-only effect, or another doubt; inactive = no such curve, though single readings can be large; an effect the other way counts as inactive or inconclusive.

CC(C)C[C@H](NC(=O)c1[nH]cnc1C(=O)N[C@@H](C)C(=O)OC(C)(C)C)C(=O)OCc1ccccc1 was read as HP1b chromo inh inactive, JMJD2A Tudor inh inactive, KAT2A inh inconclusive, PI5P4Ka inh inactive, PLK1 PBD block inactive and BAZ2B block inactive.
Screening COc1ccccc1NC(=O)C(C)OC(=O)C1CCN(S(=O)(=O)c2ccccc2C(F)(F)F)CC1 (stereo not drawn) returned HP1b chromo inh inactive, JMJD2A Tudor inh inactive, PI5P4Ka inh inactive and PLK1 PBD block inactive.
For COc1ccc(/C=N/NC(=O)c2ccncc2)cc1[N+](=O)[O-] the results were HP1b chromo inh inactive, JMJD2A Tudor inh inactive, KAT2A inh inactive, PI5P4Ka inh inactive, PLK1 PBD block inactive and BAZ2B block inactive.
For Cc1ccc(CNc2ccc(N3CCOCC3)cc2)cc1 the results were HP1b chromo inh inconclusive, JMJD2A Tudor inh 45µM, KAT2A inh inactive, PI5P4Ka inh inactive, PLK1 PBD block inactive and BAZ2B block 32µM.
COc1ccc(NCc2n[nH]nc2-c2ccccc2)cc1Cl was read as HP1b chromo inh inactive, JMJD2A Tudor inh inconclusive, KAT2A inh inactive, PI5P4Ka inh inactive, PLK1 PBD block inactive and BAZ2B block 40µM.
For CC(C)C[C@H](NC(=O)c1[nH]cnc1C(=O)N[C@@H](C)c1ccccc1)C(=O)OC(C)(C)C the results were HP1b chromo inh inactive, JMJD2A Tudor inh inactive, KAT2A inh inactive, PI5P4Ka inh inactive, PLK1 PBD block inactive and BAZ2B block inactive.
CC(C)(C)NC(=O)COC(=O)c1cncc(Br)c1 was read as HP1b chromo inh inactive, JMJD2A Tudor inh inactive[11.4 µM], KAT2A inh inactive, PI5P4Ka inh inactive, PLK1 PBD block 30µM and BAZ2B block inactive.
Screening COCCNC(=S)NNC(=O)c1cc(-c2cccnc2)nc2ccccc12 returned HP1b chromo inh inactive, JMJD2A Tudor inh inactive, KAT2A inh inactive, PI5P4Ka inh inactive, PLK1 PBD block inactive and BAZ2B block inactive.
For COc1cccc(C2c3c(ncn(-c4cccc(F)c4)c3=N)Oc3ccc4ccccc4c32)c1 (stereo not drawn) the results were JMJD2A Tudor inh 50µM.
Screening O=C(CCc1ccccc1)Nc1nnc(-c2cccs2)o1 returned HP1b chromo inh inactive, JMJD2A Tudor inh inactive, KAT2A inh inactive, PI5P4Ka inh inactive, PLK1 PBD block inactive and BAZ2B block inactive.
For CC1=NN(c2ccccc2)C(=O)/C1=C/C=C/c1ccccc1 the results were HP1b chromo inh 31.6µM, JMJD2A Tudor inh 8.91µM, KAT2A inh inactive, PI5P4Ka inh inactive, PLK1 PBD block inconclusive and BAZ2B block 7.94µM.
CC(C)C(Nc1ccc(C(F)(F)F)cc1[N+](=O)[O-])C(=O)O (stereo not drawn) was read as HP1b chromo inh inactive, JMJD2A Tudor inh inactive, KAT2A inh inactive, PI5P4Ka inh inactive and PLK1 PBD block inactive.
`CCCCC(c1nnnn1CC1CCCO1)N1CCN(c2nc3ccccc3s2)CC1` (stereo not drawn) gave HP1b chromo inh inactive, JMJD2A Tudor inh inactive[11.4 µM], KAT2A inh inactive, PI5P4Ka inh inactive, PLK1 PBD block inconclusive and BAZ2B block 50µM.
O=C(CCS(=O)(=O)c1ccccc1)Nc1nc2ccc(F)cc2s1 was read as HP1b chromo inh inactive, JMJD2A Tudor inh inactive, KAT2A inh inactive, PI5P4Ka inh inactive, PLK1 PBD block inconclusive and BAZ2B block inactive.
CC(C)CCNC(=O)c1ccc(Cn2c(=O)c3cccn3c3cccnc32)cc1 was read as HP1b chromo inh inactive, JMJD2A Tudor inh inactive, KAT2A inh inactive and BAZ2B block inconclusive.
`O=C1N/C(=N\c2ccccn2)SC1Cc1ccc(Cl)cc1` (stereo not drawn) gave HP1b chromo inh inactive, JMJD2A Tudor inh 25µM, KAT2A inh inactive, PI5P4Ka inh inactive, PLK1 PBD block inactive and BAZ2B block inactive.
Screening CCCCn1c(N)c(N(CCOC)C(=O)CN2C(=O)NC3(CC(C)CC(C)(C)C3)C2=O)c(=O)[nH]c1=O (stereo not drawn) returned HP1b chromo inh inactive, JMJD2A Tudor inh inactive, PI5P4Ka inh inactive and PLK1 PBD block inactive.
Screening CCCCNc1c(-c2ccc(OC)c(Sc3ccc(OC)cc3)c2)nc2cnccn12 returned HP1b chromo inh inactive, JMJD2A Tudor inh inconclusive, KAT2A inh inconclusive, PI5P4Ka inh inactive and PLK1 PBD block inactive.
Cc1cccc(CC(=O)NCC(=O)NCc2cc(=O)n(C)c(=O)n2C)c1 was read as HP1b chromo inh inactive, JMJD2A Tudor inh inconclusive, KAT2A inh inactive, PI5P4Ka inh inconclusive, PLK1 PBD block 3µM and BAZ2B block inactive.
For O=C(CNC(=O)c1ccccc1)NCCCSc1ccccc1 the results were HP1b chromo inh inactive, JMJD2A Tudor inh inactive, KAT2A inh inactive, PI5P4Ka inh inactive and PLK1 PBD block inactive.
For N#C/C(=C\c1ccc(OCc2ccc(Br)cc2)cc1)C(=O)Nc1cccc(C(=O)O)c1 the results were HP1b chromo inh inactive, JMJD2A Tudor inh 39.8µM, KAT2A inh inconclusive, PI5P4Ka inh inactive, PLK1 PBD block 21.2µM and BAZ2B block 56.2µM.
Screening CN(Cc1ccccc1)S(=O)(=O)c1ccc2c(c1)n(C)c(=O)c(=O)n2C returned HP1b chromo inh inactive, JMJD2A Tudor inh inactive, KAT2A inh inactive, PI5P4Ka inh inactive, PLK1 PBD block inactive and BAZ2B block inactive.
COC(=O)c1c[nH]n2c(=O)c(C(C)C)c(C)nc12 was read as HP1b chromo inh inactive, JMJD2A Tudor inh inactive, KAT2A inh inactive, PI5P4Ka inh inactive, PLK1 PBD block inactive and BAZ2B block inactive.
Oc1cc2ccccc2cc1-c1n[nH]c(=S)n1Cc1ccco1 was read as HP1b chromo inh inactive, JMJD2A Tudor inh inconclusive, KAT2A inh inactive, PI5P4Ka inh inactive, PLK1 PBD block inactive and BAZ2B block inconclusive.
Screening Cc1ccc(NC(=O)C2(c3ccccc3)CCOCC2)cc1 returned HP1b chromo inh inactive, JMJD2A Tudor inh 50µM, KAT2A inh inactive, PI5P4Ka inh inconclusive, PLK1 PBD block 27µM and BAZ2B block inactive.
Screening CCCNC(=O)Nc1ccc(NC(C)=O)cc1 returned HP1b chromo inh inactive, JMJD2A Tudor inh inconclusive, KAT2A inh inactive, PI5P4Ka inh inactive, PLK1 PBD block 11µM and BAZ2B block inactive.
CC(=O)C1=C(C)NC(SCC(N)=O)=C(C#N)C1c1sccc1C (stereo not drawn) was read as HP1b chromo inh inactive, JMJD2A Tudor inh inconclusive, KAT2A inh inactive, PLK1 PBD block inactive and BAZ2B block inactive.
Cc1ccc(-n2c(Cc3cccn3C)nnc2SCC(=O)Nc2nnc(C)s2)cc1 was read as HP1b chromo inh inactive, JMJD2A Tudor inh inactive, KAT2A inh inactive, PLK1 PBD block inactive and BAZ2B block inactive.
Screening CCn1c(COc2ccccc2C)nnc1SCc1nc2ccccc2c(=O)[nH]1 returned KAT2A inh inactive and BAZ2B block inactive.
Cc1nn(-c2ccccc2)c(C)c1C(=O)NCc1ccc(S(N)(=O)=O)cc1 was read as HP1b chromo inh inactive, JMJD2A Tudor inh inactive, KAT2A inh inactive, PI5P4Ka inh inactive, PLK1 PBD block inactive and BAZ2B block inactive.
For CC1CCCCN1CC(=O)Nc1ccc(N2CCCCCC2)cc1 (stereo not drawn) the results were HP1b chromo inh 22µM, JMJD2A Tudor inh 1.4µM, KAT2A inh inactive, PI5P4Ka inh inactive, PLK1 PBD block inactive and BAZ2B block 11µM.
For Cc1ccc(S(=O)(=O)N2CCC(N3CCC(C)CC3)CC2)cc1 the results were HP1b chromo inh inconclusive, JMJD2A Tudor inh 1.6µM, KAT2A inh inactive, PI5P4Ka inh inactive, PLK1 PBD block inactive and BAZ2B block inconclusive.
